Test results as given in PubChem BioAssay (NCI).
“And” between values parts separate entries of the source, which are not always exact repeats. Identical values can stand only once. About 83,000 compounds went through this panel and 20% of them were active in at least one assay; those are over-represented in the sample as a whole.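 Percent growth is the endpoint: 0 to 100 indicates growth inhibition (40 means 60% inhibition), 0 means no net growth, and negative values indicate cell death.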 Values without a mark were called inactive. The source made the active and inactive calls. The calls were made as follows: active = growth percent below 10; inactive = the rest.

Tested on: HL-60(TB) leukemia
Assay: NCI-60 one-dose screen, 48 h (100 = growth as untreated, 0 = no growth, -100 = all killed)
Conditions: 10 µM unless noted

Compound | growth
Nc1c(C(=O)Nc2ccncc2)sc2nc3c(cc12)CCCCCC3 | 67.1%
COc1ccc(Cl)c([N+](=O)[O-])c1 | 98.6%
COc1ccc(N=C2NN=C(c3ccc(F)cc3)CS2)cc1OC | 84.5%
Cc1ccc2cccc([N+](=O)[O-])c2n1 | 93.2% and 94.6%
O=C(O)c1ccc(-n2cc(CNc3ccc(Oc4ccccc4)cc3)c(-c3ccccc3)n2)cc1 | 92.5%
N#CC1=C(c2ccc(Br)cc2)NC(SCC(=O)c2ccc(Br)cc2)NC1=O (stereo not given) | 96%
CCN(CC)S(=O)(=O)c1cccc(-c2ccc3c(NC(=O)C4CC4)n[nH]c3c2)c1 | 10.3% [6.25 µM]
COc1ccc(-c2nc(/C=N/Nc3cc(C)nc4ccc(Cl)cc34)c(C)o2)cc1 | -41% (active)
Nc1nc(Cl)c2ncn(Cc3cc4c(cc3I)OCO4)c2n1 | 52.3%
Cn1ccc(Cc2cnc(N)s2)n1 | 94.2%
c1ccc(C2=NN[C@H](c3cn(-c4ccccc4)nc3-c3ccccc3)C2)cc1 | 112%
CC(=O)OC1CC2C(C)(C)OC3CC(=O)OCC32C2CCC3(C)C(=CCC3c3ccoc3)C12C (stereo not given) | 116%
COc1ccc(OC)c(NC=O)c1 | 62.2%
N#Cc1ncc(-c2cc(F)c(F)c(F)c2)c(NC2CCCCCC2)n1 | 108%
Cn1nccc1Nc1nccc(-c2ccn([C@H](CO)c3ccc(Cl)c(F)c3)c(=O)c2)n1 | 57.1%
